Laboratory results published in publication PMC4336329 (PLoS ONE, 2015).
The campaign covered roughly 310,000 compounds. About 14,000 (4.5%) showed an effect of 50% or more. The effect is printed as a negative number. Only a selection was taken, and strong results are over-represented in it overall.

biological target: human ether-à-go-go-related gene (hERG) potassium channel (human, UniProt Q12809); assay: primary screen, population patch clamp on CHO cells stably expressing hERG; higher = less effect of the substance
Sequence (Q12809 whole entry, looked up): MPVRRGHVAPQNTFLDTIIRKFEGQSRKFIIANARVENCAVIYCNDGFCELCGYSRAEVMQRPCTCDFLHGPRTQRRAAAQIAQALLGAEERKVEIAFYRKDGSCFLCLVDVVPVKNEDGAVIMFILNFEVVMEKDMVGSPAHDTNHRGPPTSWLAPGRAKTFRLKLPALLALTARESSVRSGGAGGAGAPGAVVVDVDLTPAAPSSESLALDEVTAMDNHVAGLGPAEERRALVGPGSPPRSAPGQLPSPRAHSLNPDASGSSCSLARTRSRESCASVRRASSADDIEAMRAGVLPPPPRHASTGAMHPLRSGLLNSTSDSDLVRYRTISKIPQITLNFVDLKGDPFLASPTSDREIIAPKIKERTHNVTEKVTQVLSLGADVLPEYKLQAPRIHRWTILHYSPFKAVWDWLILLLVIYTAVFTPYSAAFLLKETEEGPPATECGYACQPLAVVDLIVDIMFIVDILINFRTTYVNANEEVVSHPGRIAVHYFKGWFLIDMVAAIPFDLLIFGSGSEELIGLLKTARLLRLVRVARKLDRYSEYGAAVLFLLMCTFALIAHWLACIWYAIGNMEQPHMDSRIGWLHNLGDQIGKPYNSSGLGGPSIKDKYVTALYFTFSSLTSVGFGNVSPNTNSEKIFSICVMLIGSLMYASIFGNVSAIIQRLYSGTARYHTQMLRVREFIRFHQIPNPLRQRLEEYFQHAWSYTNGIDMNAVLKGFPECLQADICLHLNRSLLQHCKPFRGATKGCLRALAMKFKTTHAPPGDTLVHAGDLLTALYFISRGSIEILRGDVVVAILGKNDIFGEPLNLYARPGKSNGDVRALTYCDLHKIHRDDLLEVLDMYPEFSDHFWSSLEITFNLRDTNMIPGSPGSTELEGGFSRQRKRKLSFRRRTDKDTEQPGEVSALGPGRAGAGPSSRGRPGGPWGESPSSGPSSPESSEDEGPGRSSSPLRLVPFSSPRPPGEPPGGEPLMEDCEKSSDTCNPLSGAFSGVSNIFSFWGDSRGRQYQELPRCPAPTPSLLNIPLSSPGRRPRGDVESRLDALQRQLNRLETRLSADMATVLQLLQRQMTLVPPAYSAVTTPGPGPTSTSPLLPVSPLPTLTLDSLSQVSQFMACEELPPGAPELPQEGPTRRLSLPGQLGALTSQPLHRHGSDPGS
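Further: peak tail current of the secondary pulse compared with the same well before compound.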

SMILES | hERG current change (%, negative = inhibition) at 10uM
O=C(CNC(=O)c1ccco1)OCc1ccc(C(=O)c2ccccc2)cc1 | -69.2%
COCCN(C(=O)C1CC1)c1nnc(-c2cccc(C)c2)s1 | -6.82%
Nc1c(C(=O)c2ccc(Cl)cc2)sc2nc3c(cc12)CCC3 | 12%
Cc1ccc(-c2cc(C(F)F)n3ncc(C(=O)N4CCCc5ccccc54)c3n2)cc1 | 3.94%
CCOC(=O)/C(C#N)=C/c1cccn1-c1ccc(Cl)cc1 | 2.73%
CC(=O)NCCNc1nc2c(-c3cccc(C)c3)nnn2c2ccccc12 | 12.8%
CC(CNC(=O)c1ccc(C#N)cc1)NC(=O)c1ccc(C#N)cc1 (stereo not shown) | -76.6%
CCOCCCNC(=S)Nc1ccc2nc(N3CCOCC3)cc(C)c2c1 | -7.68%
CN(C)CCCN(C(=O)COc1ccccc1)c1nc2cc3c(cc2s1)OCCO3 | -45%
COc1ccc(C2SCCN2C(=O)c2ccc([N+](=O)[O-])cc2)cc1 (stereo not shown) | -70%
O=C(NCc1ccccn1)C1CCN(C(=O)c2cc3sccc3n2Cc2ccc(F)cc2)CC1 | -46.5%
O=C(Nc1ccc(CN2CCCCC2)cc1)c1ccc(Br)o1 | -33%
Cc1ccc2c(c1)C1CN(C)CCC1N2C(=O)/C=C/c1ccc2c(c1)OCO2 (stereo not shown) | -62.6%
O=C(C1CCCN(S(=O)(=O)c2cnc[nH]2)C1)N1CCN(c2ccc(Cl)cc2)CC1 (stereo not shown) | -35%
COc1ccc(N2CCN(c3nc(-c4cccs4)nc4ccccc34)CC2)cc1 | 14.4%
COc1ccc(-n2c(-c3ccccc3)nnc2-c2ccc(Cl)cc2)cc1 | 4.96%
Cc1ccc(S(=O)(=O)N(C)c2nc3ccccc3[nH]c2=S)cc1 | 4.41%
Cc1cccc(C)c1OCC(=O)N1CC2(C)CC1CC(C)(C)C2 (stereo not shown) | -7.94%
COCCNC(=O)CN1CCC(n2c(C)nc3cc(C(F)(F)F)ccc32)CC1 | -25.6%
CS(=O)(=O)c1nc(S(=O)(=O)c2ccc(Cl)cc2)c(N2CCOCC2)s1 | 12.1%
COC(=O)c1ccccc1NC(=O)N1CCCC1 | -11.9%
COc1cc(C)c(Br)cc1S(=O)(=O)NCc1ccccc1 | 12.9%

SMILES | hERG current change (%, negative = inhibition) at 10uM
CN1CCSc2ccc(C(=O)NCc3cccc(F)c3)cc21 | 16.6%
CSC(=Nc1ccccc1)Nc1ccccc1 | -15.8%
CCOC(=O)N1CCC(NC(=O)CS(=O)(=O)Cc2nc(-c3ccc(OC)cc3)oc2C)CC1 | 13.3%
Cn1cnnc1SCC(=O)NCCC(c1ccccc1)c1ccccc1 | 7.79%
O=C(C[n+]1cc(-c2ccc(Cl)cc2)n2c1CCCCC2)c1ccccc1.[Br-] | -12.5%
CCOc1ccc2oc(C(=O)N3CCN(Cc4ccccc4)CC3)c(C)c2c1 | -18.4%
C=CCNCC(=O)NN=C(c1ccccc1)c1ccccc1 | -68.5%
C=CCn1c(=O)c2ccccc2n2c(SCC(=O)NC)nnc12 | -1.24%
COc1ccccc1NC(=O)N1CCN(c2cc(-c3ccccc3)nc3ncnn23)CC1 | -68.3%
COCCNC(=O)CCc1nnc(Cc2ccc(-c3ccccc3)cc2)o1 | 14.5%
Cc1nccn1CC(=O)N/N=C/c1cc(Br)cs1 | 6.58%
Br.CCCCn1c(=N)n(CCOc2ccc(C)cc2)c2ccccc21 | -73.1%
Cc1ccc2c(ccc[n+]2CC(=O)c2ccccc2)c1.[Br-] | -13.1%
C=CCN1C(=Nc2cccnc2)SCC1(O)c1ccc(C)cc1 (stereo not shown) | 4.64%
COc1ccc(C(C(=O)NCCC(C)C)N(CCO)C(=O)c2snc(C(N)=O)c2N)cc1 (stereo not shown) | -1.26%
C=C(C)Cn1c(-c2ccccc2)nc2ccccc21 | -64.9%
COc1ccc(OC)c(NC(=O)c2ccccc2N(C)S(=O)(=O)c2ccc(C)cc2)c1 | -9.39%
CCOCCCNc1ncnc2c1nc1n2CCCC1 | 17.2%
CN(CCOc1ccc(Br)cc1)CC(O)c1ccccc1.O=C(O)C(=O)O (stereo not shown) | -63.1%
COc1ccc(CNc2c(CO)cnc3c2cnn3C)cc1 | -13%
CCOC(=O)CCNC(C)C1COc2ccccc2O1.O=C(O)C(=O)O (stereo not shown) | 1.93%
O=C1CCN(Cc2ccc(Br)cc2)CCN1[C@H](CO)c1ccccc1 | -3.45%

SMILES | hERG current change (%, negative = inhibition) at 10uM
Cc1cccc(NC(=O)CN2CCOCC2)c1C | 13.9%
CC(C)Cc1ccc(CN2CCCC(NC(=O)CCn3cnnn3)C2)cc1 (stereo not shown) | -46.2%
COc1cc(/C=N/NC(=O)CCN2CCN(Cc3ccccc3)CC2)cc(OC)c1OC | -29.2%
c1ccc(OCCCn2ccnc2)cc1 | 16.3%
Cc1ccc2nc(=O)c(NNc3ccccc3)cnc2c1 | 15.6%
CS(=O)(=O)Nc1cccc(C2=NN(C(=O)c3cccc([N+](=O)[O-])c3)C(c3cccs3)C2)c1 (stereo not shown) | -13.4%
CC(NC1CCCCC1)C(=O)NN=C(c1ccccc1)c1ccccc1 (stereo not shown) | -32.1%
O=[N+]([O-])c1ccc(NCCO)c2ncccc12 | 2.11%
O=C(c1ccc(Cl)cc1)N(Cc1cccs1)C1CCS(=O)(=O)C1 (stereo not shown) | -24.4%
O=C(CN1CCN(c2ccccc2)CC1)Nc1ccccc1Sc1ccccc1 | 9.55%
Cc1ccccc1NNC(N)=S | 5.65%
COc1cc(OC)nc(Oc2ccccc2C(=O)Oc2ccc(C)cc2)n1 | -25.1%
NS(=O)(=O)c1ccc(NC(=O)CN2CCN(S(=O)(=O)c3ccc(F)cc3)CC2)cc1 | 7.15%
Cc1cc(C)cc(OCC(=O)N/N=C/c2ccco2)c1 | 37.4%
Nc1nc(N2CCN(c3ccccc3)CC2)n[nH]1 | 4.2%
CCCC(=O)Nc1c(-c2ccccc2)c(=O)c(C)nn1-c1ccccc1 | 10.3%
COc1ccc(NS(=O)(=O)c2cc(C)ccc2OC)cc1OC | 10.5%
Cl.c1ccc(CCn2nnnc2C(c2cccs2)N2CCN(Cc3ccc4c(c3)OCO4)CC2)cc1 (stereo not shown) | -24.1%
CCCCN(C)C(=O)c1ccc2c(c1)S(=O)(=O)c1ccccc1C2=O | -24.4%
Cc1nc2ccccc2c(N)c1C(=O)/C=C/c1ccccc1 | -79.7%
Cl.O=S(=O)(NCC(c1ccco1)N1CCCCC1)c1cccc(C(F)(F)F)c1 (stereo not shown) | -57.7%
CCCC(=O)Nc1ccc2c(c1)nc(CCN1CCCCC1)n2C | -4.96%

SMILES | hERG current change (%, negative = inhibition) at 10uM
COc1ccc(CCNC(=O)C2CCCCC2C(=O)O)cc1OC (stereo not shown) | -2.9%
Nn1c(COc2ccc(Cl)cc2)nc2ccccc2c1=O | -34.8%
COc1ccc(COC(=O)C2CCN(C(=O)c3ccc(Cl)cc3)CC2)cc1F | -52.2%
Cc1ccc(OCc2nc(C#N)c(NCCCn3ccnc3)o2)cc1 | -56%
COc1cc2c(cc1OC)CN(C(=O)/C=C/c1ccc(F)cc1)CC2 | -22.2%
COc1ccc(C2=NN(c3ccccc3)C(c3cn(CCC(=O)O)nc3-c3ccccc3)C2)cc1 (stereo not shown) | 1.09%
O=C(NC1CCCCCCC1)C1CCN(S(=O)(=O)N2CCCC2)CC1 | -2.62%
COc1cc(OC)c(OC)cc1CNC(C)C(O)c1ccccc1.Cl (stereo not shown) | 12.6%
CCOC(=O)CCN(c1ccccc1)S(=O)(=O)c1ccc(-c2ccc(=O)[nH]n2)s1 | -29.3%
CC(=O)c1cccc(NC(=O)c2ccc3ccccc3c2)c1 | 6.07%
CCOc1ccccc1CN1CCN(C2CCN(c3ccccc3F)CC2)CC1CCO (stereo not shown) | -71.6%
COc1cccc(C(=O)N(CN2CCCC2=O)c2cccc(Cl)c2)c1 | -25.4%
COc1cccc(CN(C)C(=O)CSCC(=O)Nc2ccc(C)cc2)c1OC | -12.9%
O=C(CN1CCN(c2ccc(O)cc2)CC1)NC(c1ccccc1)c1ccccc1 | -50.8%
COc1ccc(CC(NC(C)=O)C(=O)NC2CCN(C(=O)Nc3ccccc3Cl)CC2)cc1OC (stereo not shown) | 12.7%
CC1=C(C(=O)OCc2ccccc2)C(c2ccccc2[N+](=O)[O-])NC(=O)N1C (stereo not shown) | 1.71%
O=C(c1ccccc1[N+](=O)[O-])N1CCCC(C(=O)N2CCCCCC2)C1 (stereo not shown) | 10.6%
CCn1c(CNC(=O)c2ccc3c(c2)OCO3)nnc1SCC(=O)Nc1ccccc1F | -6.31%
Cc1ccc(NC(=S)N2CCn3cccc3C2c2cccnc2)cc1 (stereo not shown) | -37.3%
